Rows were chosen to be rich in hits. Some 2.4% of all compounds tested hit in one or more screens of this group.
Cruzain inh noDet – inhibitors of Trypanosoma cruzi cruzain without detergent; P25779; purified cruzain, Z-FR-AMC fluorescence, no detergent; Potency, µM, actives largely listed as inhibitors; actives 2.3% (n = 200,000); AID 1476; also: nearly all actives have a fitted effect of over 40% in size
Target sequence (P25779 123-467 limits assumed): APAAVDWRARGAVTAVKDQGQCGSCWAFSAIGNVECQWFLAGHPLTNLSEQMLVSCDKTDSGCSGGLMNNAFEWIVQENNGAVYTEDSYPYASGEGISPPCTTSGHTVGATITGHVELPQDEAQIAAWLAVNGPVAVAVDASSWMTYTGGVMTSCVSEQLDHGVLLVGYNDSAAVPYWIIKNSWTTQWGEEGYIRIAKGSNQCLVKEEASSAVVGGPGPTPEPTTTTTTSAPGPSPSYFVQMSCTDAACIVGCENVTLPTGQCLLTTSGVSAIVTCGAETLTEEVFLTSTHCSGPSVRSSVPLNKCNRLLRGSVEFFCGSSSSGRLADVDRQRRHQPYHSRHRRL
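Purified cruzain at 1.5 nM, pre-incubated 15 min with compound at room temperature in 100 mM sodium acetate pH 5.5, 5 mM DTT, 0.00005% Triton X-100. Reaction started with 2 uM Z-FR-AMC; AMC fluorescence increase over 60 s gives rate.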
Cruzain inh Det – cruzain (T. cruzi) inhibition with detergent; P25779; purified cruzain, Z-FR-AMC fluorescence, 0.01% Triton; Potency, µM, actives largely listed as inhibitors; actives 0.43% (n = 200,000); also: nearly all actives have a fitted effect of over 40% in size
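Detergent-containing arm of a paired screen for aggregation-based inhibition: 0.01% Triton X-100 present. Cruzain at 1.5 nM cleaved 2 uM Z-FR-AMC at pH 5.5 with 5 mM DTT; AMC fluorescence gain over 60 s measured activity.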
A number is an active result; . = inactive; ? = inconclusive. Calls follow the shape of the dose curve; as a rule, active = well fitted curve in the direction sought with a large enough effect; inconclusive = small, poorly fitted or top-dose-only effect, or another doubt; inactive = no such curve, though single readings can be large; an effect the other way counts as inactive or inconclusive.

SMILES | Cruzain inh noDet | Cruzain inh Det
COC(=O)CC[C@@H](C)C1CC[C@H]2[C@H]3CC[C@H]4C[C@@H]5CCC4(C)[C@@]3(O5)[C@@H](Br)[C@@H](Br)[C@@]12C (stereo not given in full) | . | .
CCCCc1ccc(NC(=O)OC)cc1 | . | .
O=C1NC(=O)c2cc(Nc3ccccc3)c(Nc3ccccc3)cc21 | 20µM | .
COc1cc(Cl)c(C)cc1NC(=O)CNC(=O)Cn1ccc2ccccc2c1=O | . | .
COc1ccccc1/C=C(/CC(=O)NCc1ccc2c(c1)OCO2)c1nc2ccccc2s1 | 15.8µM | .
O=c1c2ccc(Cl)cc2[nH]c(=S)n1CCC1=CCCCC1 | 20µM | .
CCn1c(C)c(C)c2cc(C(=O)NCc3ccc(OC)cc3OC)ccc21 | . | .
Cc1ccc(OCCn2cc(/C=C3\C(=O)NN(c4ccccc4)C3=O)c3ccccc32)cc1 | 10µM | .
CC(=O)c1ccc(NC(=O)Cn2nc(C(F)(F)F)c3c2CCCC3)cc1 | . | .
CCCc1nnc2n1N=C(c1ccc(-c3cc(Cl)ccc3Cl)o1)CS2 | 16µM | .
Cc1ccc(-c2csc(-c3c(N)c(C(=O)c4ccc5c(c4)OCO5)n4ccccc34)n2)cc1C | 3.2µM | .
O=[N+]([O-])c1ccc(N2CCOCC2)cc1NC(c1ccccc1)c1ccccc1 | ? | .
COc1ccccc1-c1cc(-c2ccccc2)nc(SC(C(N)=O)c2ccccc2)c1C#N (stereo not given) | 7.94µM | .
COc1ccc(C(=O)NCCc2nc3ccccc3[nH]2)cc1 | . | 13µM
Oc1c(Br)cc2oc3c(c2c1CNCc1ccccc1)CCCC3 | 32µM | .
CCOc1ccc(N2C(=O)CC(S/C(N)=N/N=C/c3cccs3)C2=O)cc1 (stereo not given) | 10µM | .
COc1ccc2nc(NC(=O)c3cc(C)oc3C)sc2c1 | . | .
Cc1cccc(NC(=O)/C(C#N)=C/c2cn(CC(=O)NCc3ccco3)c3ccccc23)c1 | 10µM | .
O=[N+]([O-])c1ccc(Oc2ccc(-c3cnc4ccccc4n3)cc2[N+](=O)[O-])cc1 | ? | .
Cc1ccccc1OCC(=O)NCCc1nc2ccccc2[nH]1 | 3.2µM | 5µM
N[C@@H]1[C@@H]2[C@@H]3C[C@H]4N(CC[C@@]14C(=O)C(=O)O)CC3=CCO[C@@H]2CC(=O)O | . | .
COc1ccc(C(=O)Nc2ccc(C(=O)OCC(=O)c3ccccc3)cc2)cc1 | 6.3µM | .
O=C(CNC(=O)c1ccco1)OCN1C(=O)c2ccccc2C1=O | ? | 20µM
CCOC(=O)CSc1ncnc2c1sc1nc(N3CCOCC3)c3c(c12)CCCC3 | . | .
Cc1ccc2scc(N3CCCCC3C)c(=O)c2c1 (stereo not given) | . | .
SMILES | Cruzain inh noDet | Cruzain inh Det
CCOC(=O)CSc1nc(N)c(C#N)c(-c2ccc(OCC)cc2)c1C#N | . | .
O=C(/C=C/c1ccccc1)NC(NC(=S)Nc1ccc(Cl)cc1)C(Cl)(Cl)Cl (stereo not given) | ? | .
COC(=O)[C@@H](NC(=O)NC(C)CCc1ccccc1)C(C)C (stereo not given in full) | . | .
CCN(CCCCOC(=O)c1ccc(OC)c(OC)c1)[C@@H](C)Cc1ccc(OC)cc1 | . | .
O=C(Nc1nc2c(Cl)cccc2s1)c1ccc(Br)o1 | . | .
Cc1ccc(N(C(=O)Cn2nnc(-c3ccc(C)o3)n2)C(C(=O)NC2CCCC2)c2ccco2)cc1 (stereo not given) | 25µM | .
COc1ccccc1OCC(=O)Nc1cc(-c2ccc(C)cc2)no1 | . | .
COc1cccc(CNC(=O)CSc2n[nH]c(-c3ccccc3Cl)n2)c1OC | . | .
O=[N+]([O-])c1cccc(/C=N/Nc2nnc(-c3ccccc3)c(-c3ccccc3)n2)c1 | 7.9µM | .
COc1ccc(NCc2cc3cc4c(cc3n(CC(=O)Nc3ccc(C)cc3)c2=O)OCO4)cc1 | 20µM | .
Cc1cccc(CNC(=O)C2CCN(c3nc4ccc(Cl)cc4[nH]3)CC2)c1 | . | .
O=C(O)c1nc(-c2ccccc2)n(-c2ccc(Cl)cc2)n1 | . | .
COc1ccc(NC(=O)CN2C(=O)C(C)(C)c3ccccc32)cc1Cl | . | .
CC(C)n1c(=O)c2c(O)cc(=O)oc2c2ccccc21 | 25µM | .
CC(=O)c1ccsc1-c1c(C)cc2oc(=O)cc(-c3ccccc3)c2c1C | 35µM | .
COc1ccc(S(=O)(=O)n2nc(OC(=O)c3ccccc3)cc2N)cc1 | . | .
CCOC(=O)N1CCc2c(sc3c2c(=O)n(-c2ccc(CC)cc2)c(=O)n3CC(=O)c2ccc(F)cc2)C1 | . | .
CCn1c2ccccc2c2cc(NC(=O)CSc3nnc(-c4cccc(Cl)c4)o3)ccc21 | 10µM | .
CCc1cccc(C)c1NC(=O)Cn1c(=O)cc(C)c2c(C)nn(-c3cccc(F)c3)c21 | . | .
COc1ccc(N=Cc2c(O)n(-c3cccc(C)n3)c(=O)c3ccccc23)cc1 | ? | .
CC1CCN(S(=O)(=O)c2cn(CC(=O)Nc3cccc(C(F)(F)F)c3)c(=O)c3ccccc23)CC1 | ? | .
Cc1ccccc1NC(=O)N1CCc2c(sc3c2CCCC3)C1c1ccccc1 (stereo not given) | ? | .
Cn1cc(C(=O)N2CCN(c3cccc(C(F)(F)F)c3)CC2)c2c3ccccc3n(C)c2c1=O | ? | .
COc1ccc(S(=O)(=O)n2nc(OC(=O)c3ccc(C)cc3)cc2N)cc1 | . | .
COc1cccc(N2CC(C(=O)Nc3nnc(SCC(=O)c4ccccc4)s3)CC2=O)c1 (stereo not given) | . | .
SMILES | Cruzain inh noDet | Cruzain inh Det
O=C(/C=C/c1ccco1)NC(=S)Nc1cccc([N+](=O)[O-])c1 | 32µM | .
COc1ccc(-c2nc(-c3ccccc3)c(-c3cccs3)[nH]2)cc1OC | . | .
Cc1cccc(C(=O)NCC(=O)OCc2cc(=O)n3nc(C)sc3n2)c1 | . | .
COc1ccccc1CNC(=O)C1CCN(S(=O)(=O)c2ccc3[nH]c(=O)ccc3c2)CC1 | . | .
CN1CSC2=C(C#N)C(c3cccc(OCc4ccccc4)c3)CC(=O)N2C1 (stereo not given) | . | .
COc1ccc(C(=O)NCC(c2cccnc2)N2CCc3ccccc3C2)cc1OC (stereo not given) | . | .
COc1cc2[nH]c(=O)n(CCCC(=O)NCc3ccccc3Cl)c(=O)c2cc1OC | . | .
Cc1ccc2[nH]c3c(=O)n(CCC4=CCCCC4)cnc3c2c1 | . | .
Cc1ccc(-c2cc3nc(-c4ccccc4)cc(N4CCOCC4)n3n2)cc1 | ? | .
O=C(Nc1ncccc1O)c1cccc(S(=O)(=O)N2CCc3ccccc32)c1 | . | .
O=C(Nc1ccc(NC(=O)c2cccs2)cc1)c1ccc(Br)cc1 | . | .
COc1ccc2nc(NC(=O)c3ccc(-c4cccc([N+](=O)[O-])c4)o3)sc2c1 | 13µM | .
CCOc1ccccc1N1CSC2=C(C#N)C(c3c(OC)ccc4ccccc34)CC(=O)N2C1 (stereo not given) | 16µM | .
CCOC(=O)c1c(N2C(=O)C3C4C=CC(O4)C3C2=O)sc2c1CCCC2 (stereo not given) | . | .
